High-throughput results from PubChem.
SARS 3CLpro inh = SARS-CoV 3CLpro protease inhibitors, primary screen, biochemical, quenched FRET; recombinant SARS-CoV 3CLpro, quenched FRET peptide cleavage; inhibition, % at 6 µM; actives 0.14% (n = 290,000); AID 1706, 2009; in the data active = inhibition above about 12%
BJeLR lethal = MLPCN primary cell-based screen for lethality selective to Ras in HRASV12 cells; inhibition, % (concentration not given with the values); actives 0.17% (n = 300,000); BJeLR (HRASV12) viability, CellTiter-Glo ATP luminescence, 48 h; AID 1554, 2009; in the data active = inhibition above about 50%
VHR inh abs = VHR1 phosphatase inhibitors, primary screen, biochemical, absorbance, uHTS. recombinant VHR phosphatase, pNPP absorbance. inhibition, % at 13.3 µM. actives 0.52% (n = 290,000); in the data active = inhibition above about 50%
Target sequence (P51452 whole entry, looked up): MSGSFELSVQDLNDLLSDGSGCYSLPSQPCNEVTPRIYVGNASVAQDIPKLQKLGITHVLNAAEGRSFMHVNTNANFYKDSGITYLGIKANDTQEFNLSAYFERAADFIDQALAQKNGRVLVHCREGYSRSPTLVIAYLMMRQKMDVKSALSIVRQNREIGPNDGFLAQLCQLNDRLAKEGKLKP
PrPC surface inh = inhibitors of human cell surface prion protein PrPC, primary screen, cell-based, TR-FRET | TR-FRET read-out | inhibition, % at 13.8 µM | actives 0.43% (n = 370,000) | AID 720596, 2013; in the data active = inhibition above about 24%; note: 0% = median of the test wells and 100% = reference compound wells
* marks the source's active call; other numbers are inactive results. Shown are actives, neighbours in structure and some others; about 1.1% of the full set was active somewhere.

For O=C(NCCNS(=O)(=O)c1ccccc1)c1ccc([N+](=O)[O-])cc1 the results were SARS 3CLpro inh -0.1, BJeLR lethal 2.5, VHR inh abs 58.3* and PrPC surface inh -21.8.
`Cc1nc(=S)c2ccccc2[nH]1` gave SARS 3CLpro inh -3.8, BJeLR lethal -0.4, VHR inh abs -4.6 and PrPC surface inh -1.0.
CCc1nc2ccc(C(=O)NCCCn3ccnc3)cn2c1N(CC)C(=O)NCCc1ccccc1 was read as PrPC surface inh 0.1.
Screening C1CNCCNCCCNCCNC1 returned SARS 3CLpro inh -1.3, BJeLR lethal -3.8 and VHR inh abs 27.9.
`CCOc1ccc2nc(SCC(=O)NC3CCCCC3)[nH]c2c1` gave SARS 3CLpro inh 3.9, BJeLR lethal -4.7, VHR inh abs -17.1 and PrPC surface inh 13.1.
Screening COc1ccc(Cl)cc1NC(=O)CSc1nc2sccc2c(=O)[nH]1 returned SARS 3CLpro inh -4.5, BJeLR lethal -3.1, VHR inh abs -0.5 and PrPC surface inh 1.0.
`COc1ccc2nc(SCC(=O)NC3CCCCC3)[nH]c2c1` gave SARS 3CLpro inh -4.3, BJeLR lethal -1.0, VHR inh abs 57.5* and PrPC surface inh 1.7.
Screening CCc1ccc2[nH]c(=O)c(CN(CCCN3CCOCC3)C(=O)Nc3ccc(Cl)cc3)cc2c1 returned SARS 3CLpro inh -5.5, BJeLR lethal -1.0, VHR inh abs 52.6* and PrPC surface inh -6.4.
For Cc1ccc(C)c(NC(=S)N2CCCC2)c1 the results were SARS 3CLpro inh 0.9, BJeLR lethal 2.4, VHR inh abs 35.7 and PrPC surface inh -2.6.
Screening O=C(NC(c1cccnc1)c1ccc2c(c1)OCO2)C1CCN(CCOc2ccc(Cl)cc2Cl)CC1 (stereo unspecified) returned PrPC surface inh -17.9.
Cc1cc(C(=O)Nc2ccc(Br)cc2F)n(-c2ccccc2)n1 was read as SARS 3CLpro inh -3.6, BJeLR lethal -3.0, VHR inh abs 58.1* and PrPC surface inh -2.5.
For CCOC(=O)Cc1csc(NC(=S)NC(=O)c2ccc(F)cc2)n1 the results were SARS 3CLpro inh 7.6, BJeLR lethal -3.7, VHR inh abs 7.1 and PrPC surface inh 5.0.
O=C1c2cccc3cc([N+](=O)[O-])cc(c23)C(=O)N1CCN1CCCC1 was read as SARS 3CLpro inh -1.4, BJeLR lethal 95.6*, VHR inh abs 27.2 and PrPC surface inh -7.7.
NNC(=O)c1sccc1OCc1ccc(F)cc1 was read as SARS 3CLpro inh 1.8, BJeLR lethal 12.6, VHR inh abs 54.7* and PrPC surface inh 3.6.
For Cc1ccc(S(=O)(=O)NC(=O)Nc2ccc(N(C)C)cc2)cc1 the results were SARS 3CLpro inh 3.0, BJeLR lethal -13.6, VHR inh abs 52.2* and PrPC surface inh -30.1.
Screening O=C(CCS(=O)(=O)c1ccc(F)cc1)N1CCN(c2ccccc2)CC1 returned BJeLR lethal 9.7 and PrPC surface inh 5.0.
For CCCCNC(=S)NNc1c(Cl)cc(Cl)cc1Cl the results were SARS 3CLpro inh -0.5, BJeLR lethal 7.5, VHR inh abs 51.3* and PrPC surface inh 5.8.
Cc1ccc(-c2nn3c(C)nnc3c3ccccc23)cc1S(=O)(=O)NCCN1CCOCC1 was read as SARS 3CLpro inh 2.1, BJeLR lethal -5.6, VHR inh abs 52.4* and PrPC surface inh 10.4.
COc1ccc(C)cc1NS(=O)(=O)c1ccc(-c2cnc(C3CC3)o2)cc1 was read as SARS 3CLpro inh -2.2, BJeLR lethal 58.4*, VHR inh abs 2.3 and PrPC surface inh 22.7.
Cc1ccc(Cn2nnc(C(=O)Nc3cc(C)ccc3C)c2N)cc1 was read as SARS 3CLpro inh -1.6, BJeLR lethal -11.8, VHR inh abs -1.0 and PrPC surface inh 2.6.
Screening CC(=O)Nc1ccc(NC(=S)NC(=O)C2CCCC2)cc1 returned SARS 3CLpro inh 1.0, BJeLR lethal 0.4, VHR inh abs 59.7* and PrPC surface inh -5.1.
O=C1c2ccccc2C(=O)N1CCSc1ccccc1 was read as SARS 3CLpro inh 2.1, BJeLR lethal -2.8 and VHR inh abs 55.3*.
CC(C)C(NC(=O)c1ccc(Cl)c([N+](=O)[O-])c1)C(=O)NCc1ccccn1 (stereo unspecified) was read as PrPC surface inh -12.7.
`CC(C)Oc1ccccc1C1CC(=O)Nc2c1c(=O)n(C)c(=O)n2C` (stereo unspecified) gave SARS 3CLpro inh -3.5, BJeLR lethal -2.5 and VHR inh abs 58.7*.
Screening O=C(O)CP(=O)(O)c1ccc(Cl)cc1 returned SARS 3CLpro inh 7.4, BJeLR lethal 11.4, VHR inh abs 50.8* and PrPC surface inh -4.5.
Cc1cccc(NC(=O)c2ncn3c2C(=O)NC[C@H]3C)c1 was read as PrPC surface inh 4.4.
`CN(C(=O)C1CCCN(c2ncnc3c2nc2n3CCCCC2)C1)c1cccc(Cl)c1` (stereo unspecified) gave SARS 3CLpro inh -4.9, BJeLR lethal 2.3, VHR inh abs 52.3* and PrPC surface inh 3.1.
O=C(c1cc2cc(Br)ccc2[nH]1)N1CCc2ccccc21 was read as SARS 3CLpro inh -0.9, BJeLR lethal 3.1, VHR inh abs 27.1 and PrPC surface inh 5.6.
Cc1[nH]c2ccc(C(=O)NCCCN3CCCCC3)cc2c1C was read as SARS 3CLpro inh -0.7, BJeLR lethal 4.6, VHR inh abs 56.7* and PrPC surface inh 1.7.
`O=C(c1[nH]c(C(F)(F)F)nc1-c1ccccc1)N1CCN(c2ncccc2C(F)(F)F)CC1` gave PrPC surface inh -3.8.
For CCCCN(CCCNC(=O)CN1C(=O)COc2ccc(S(=O)(=O)N3CCC(C)CC3)cc21)Cc1ccccc1 the results were SARS 3CLpro inh 2.0, BJeLR lethal 0.1, VHR inh abs 16.0 and PrPC surface inh 0.9.
For O=C(O)c1ccc2c(c1)C(=O)N(c1cccc(-c3nc4ccccc4s3)c1)C2=O the results were SARS 3CLpro inh -1.7, BJeLR lethal -4.3, VHR inh abs 122.6* and PrPC surface inh 5.4.
Screening Cc1c(C(=O)NCc2ccccc2)sc(=O)n1Cc1ccccc1F returned PrPC surface inh 5.9.
`CC1OC(C(C)(C)C)Cc2[nH][nH]c(=O)c21` (stereo unspecified) gave PrPC surface inh -2.0.
COc1ccccc1-c1coc2c(CN3CCC(C)CC3)c(O)ccc2c1=O was read as SARS 3CLpro inh 1.5, BJeLR lethal -1.8, VHR inh abs 57.0* and PrPC surface inh -3.4.
`Cc1ccc(NC2CCCN(C(=O)CCc3ccncc3)C2)cc1C` (stereo unspecified) gave SARS 3CLpro inh -0.9, BJeLR lethal 7.3, VHR inh abs 18.8 and PrPC surface inh 3.1.
